# Screening data: PubChem BioAssay, several laboratories
# An excerpt weighted towards active compounds, which were near 1.3% of everything screened.
# RTF Ca sens act: cardiac RTF calcium sensitivity activators, primary screen, biochemical, IANBD-TnC fluorescence, EC20 calcium; IANBD-labeled TnC RTF fluorescence at EC20 calcium; 0% EC20 calcium, 100% full calcium; activation, % at 7.2 µM; hit rate 0.24% among 340,000;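 active = activation above the mean over all tested compounds plus 3 SD, cut at about 30% in these data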;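 note: rise in fluorescence read as greater calcium sensitivity of cardiac thin filaments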
# CRFR2-BP ag: agonists of CRF-BP/CRF-R2 complex, primary screen, cell-based, HEK293, calcium dye fluorescence, uHTS | CRF-binding protein / CRF receptor 2 complex (human) | calcium dye fluorescence (FLIPR); percent of saturating CRF peptide response | activation, % at 13.2 µM | hit rate 0.46% among 350,000;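 active = activation of at least 50%, plus an integration ratio under a set limit after plate pattern correction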;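 note: plate controls were neutral control wells without compound for no effect and CRF at EC100 for full effect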
# Cardiac RTF inh: cardiac RTF calcium sensitivity inhibitors, primary screen, biochemical, IANBD-TnC fluorescence, EC70 calcium. AID 493244, 2011. inhibition, % at 7.15 µM. IANBD-labeled cardiac RTF, Ca2+ fluorescence. hit rate 0.12% among 340,000. Troponin I, cardiac muscle (Homo sapiens) + Troponin T, cardiac muscle (Homo sapiens) + …;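 active = inhibition above the mean inhibition of all tested compounds plus 3 SD, cut at about 17% in these data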;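 note: assay run at fixed EC70 calcium of 1.6 mM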
# Keap1-Nrf2 PPI: Keap1-Nrf2 protein-protein interaction inhibitors, primary screen, biochemical, fluorescence polarization, single point | hit rate 0.15% among 340,000 | inhibition, % at 9.4 µM | Kelch-like ECH-associated protein 1 (Homo sapiens), Q14145 | Keap1 Kelch-Nrf2 peptide fluorescence polarization, 1536-well | AID 504523, 2011; in the data active = inhibition above about 12%;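 note: human Keap1 Kelch domain with fluorescein labeled Nrf2 9mer peptide probe; 0% = neutral control wells and 100% = peptide positive control; higher means more block of Keap1 binding to Nrf2 peptide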
# Target sequence (Q14145 whole entry, looked up, the tested form may be a part): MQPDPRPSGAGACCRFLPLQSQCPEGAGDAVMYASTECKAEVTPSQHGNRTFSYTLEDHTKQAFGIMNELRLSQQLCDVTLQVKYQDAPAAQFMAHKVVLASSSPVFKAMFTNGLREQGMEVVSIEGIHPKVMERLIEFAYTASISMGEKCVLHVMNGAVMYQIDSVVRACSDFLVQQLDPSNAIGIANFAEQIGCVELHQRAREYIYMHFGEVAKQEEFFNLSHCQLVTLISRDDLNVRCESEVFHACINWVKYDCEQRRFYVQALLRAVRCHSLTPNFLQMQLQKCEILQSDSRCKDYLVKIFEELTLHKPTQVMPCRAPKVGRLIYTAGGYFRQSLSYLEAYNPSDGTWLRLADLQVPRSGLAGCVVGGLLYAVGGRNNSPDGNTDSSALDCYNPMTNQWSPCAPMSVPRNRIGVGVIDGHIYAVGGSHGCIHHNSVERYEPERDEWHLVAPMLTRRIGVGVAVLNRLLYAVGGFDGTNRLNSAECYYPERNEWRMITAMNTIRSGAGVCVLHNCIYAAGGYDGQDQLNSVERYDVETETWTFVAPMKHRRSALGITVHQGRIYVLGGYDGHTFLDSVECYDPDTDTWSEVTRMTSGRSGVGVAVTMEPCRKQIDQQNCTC
# LANA DNA inh: inhibitors of KSHV C-LANA binding to DNA, primary screen, biochemical, fluorescence polarization, FAM-LBS DNA, MBP-C-LANA, single point. Kaposi's sarcoma herpesvirus LANA C-terminal domain (residues 932-1162) DNA binding. inhibition, % at 9 µM. hit rate 0.078% among 340,000. AID 504423, 2011;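 active = highest replicate inhibition at or above 60% at 9 µM, even if other replicates fall short; inactive = all replicates below 60% inhibition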;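 note: 0% = neutral control wells and 100% = 4 µM acridine orange control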
# CRFBP-R2 block: antagonists of CRF-BP/CRF-R2 complex, primary screen, cell-based, HEK293, calcium dye fluorescence, uHTS; CRF-induced calcium fluorescence; inhibition, % at 11.8 µM; hit rate 0.59% among 350,000; AID 588475, 2011;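 active = inhibition of the ligand-induced calcium signal above about 50% at the single tested concentration, limit read from the data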
# * hit, by the source's call; i = inactive; x = no result given.
SMILES,RTF Ca sens act,CRFR2-BP ag,Cardiac RTF inh,Keap1-Nrf2 PPI,LANA DNA inh,CRFBP-R2 block
C=CCN1C(c2cccc(C(F)(F)F)c2)=CS/C1=C(\C#N)c1nnc(N2CCOCC2)n1-c1ccccc1,x,57.7*,x,x,x,-15.8
CCOC(=O)c1ccccc1-n1nnnc1C,124.1*,-1.9,6.8,-2.9,-0.5,9.1
Cc1csc(NC(=O)CSc2nc(C)nc3c2c(=O)n(C)c(=O)n3C)n1,3.3,-2.0,-2.5,-2.3,-1.4,8.0
CCOC(=O)CC(NC(=O)c1cccc2c1C(=O)N(Cc1cccnc1)C2)c1ccc(OC(C)C)cc1 (centres undefined),-5.6,0.1,-4.2,0.9,-1.0,0.8
O=C(Nc1ccc(C(=O)NCCCN2CCCCC2)cc1)C1=CSCCO1,-0.6,-0.9,-13.9,-10.4,-0.5,-3.3
CCOC(=O)c1c(CC(C)C)csc1NC(=O)C(C)C,4.5,0.6,-2.5,-5.9,-1.7,-12.4
CCN(CC)S(=O)(=O)c1ccc(/C=C/C(=O)OCC(=O)Nc2ccc(C(N)=O)cc2)cc1,0.7,20.3,-6.1,-2.2,-0.5,0.6
O=C(Cc1cccc2ccccc12)Nc1ccc(Br)cc1C(=O)O,-0.6,-1.6,0.7,0.6,-0.6,24.5
O=C(NCCCN1CCCC1=O)C1CCN(S(=O)(=O)c2cccc(Cl)c2Cl)CC1,-1.1,0.8,1.1,-0.6,1.0,-7.3
N#Cc1ccccc1CN1C(=O)S/C(=C/c2cccn2-c2ccc(C(=O)O)cc2)C1=O,3.5,-0.2,3.3,0.5,22.7,-2.8
O=c1oc2c(O)cccc2cc1-c1nc2ccccc2[nH]1,152.9*,183.6*,-282.9,8.4,2.4,-105.2
O=C(Nc1cccc(S(=O)(=O)N2CCOCC2)c1)c1ccc(Cl)c([N+](=O)[O-])c1,4.2,-0.2,-2.8,1.3,-0.9,-3.8
Cc1ccc(CN2CC(C(=O)NCCCSc3ccccc3)CC2=O)cc1 (centres undefined),0.4,0.6,-5.6,-0.3,-0.8,56.0*
Cc1cc(C)c2c(N=NN(C)C)[nH]nc2n1,-1.4,-2.6,5.5,0.2,3.2,3.1
Cc1cccc(-c2nc(CS(=O)CC(=O)N3CCN(C)CC3)c(C)o2)c1 (centres undefined),-1.9,-1.1,-3.3,4.2,-5.8,7.7
CC(C)(C)C(=O)NC(=S)NNC(=O)C(c1ccccc1)c1ccccc1,12.7,191.6*,8.0,-3.6,-14.0,-116.9
COc1ccc(OC)c(/C=N/NC(=O)CN2CCSCC2)c1,-8.1,-2.1,3.1,-0.1,-0.9,15.3
Cc1ccc(S(=O)(=O)N(CC(=O)Nc2ccccc2C(=O)O)c2ccc(Cl)cc2)cc1,6.0,-0.2,-6.4,-4.5,-1.0,50.6*
O=C(NCc1ccc2c(c1)OCO2)c1c(F)c(F)c(F)c(F)c1F,1.9,-1.8,-6.8,-0.8,-0.6,61.4*
Cc1ccc(O)c(C(=O)c2cnc3c(c2)c(=O)n(C)c(=O)n3C)c1,x,1.3,x,-0.7,1.0,-0.1
Cn1cc(Br)c(C(=O)N2CCc3ccccc32)n1,2.2,0.7,-14.2,2.8,0.3,1.7
C=CCn1c(SCC(=O)NCc2ccco2)nnc1C1CCCCC1,0.3,-0.6,-1.1,-5.6,-0.3,-0.3
O=C(CSc1ncnc2sccc12)N1CCCCC1,3.2,-0.9,-3.5,-3.5,-1.0,10.2
CCCCCC(=O)Nc1cc(S(=O)(=O)N2CCCCC2)ccc1N1CCCCC1,-11.8,0.3,-4.8,-0.6,0.7,18.8
CCOC(=O)c1c(CC(C)C)csc1N,-7.0,-2.9,-5.6,-0.7,-1.7,55.1*
SMILES,RTF Ca sens act,CRFR2-BP ag,Cardiac RTF inh,Keap1-Nrf2 PPI,LANA DNA inh,CRFBP-R2 block
O=C(Cc1ccccc1)Nn1c(O)c(/C=C2\C=Nc3ccccc32)sc1=S,58.2*,67.2*,-75.7,4.0,0.6,-119.5
N#C/C(=C\c1ccc(OCCN2CCOCC2)cc1)C(=O)Nc1ccccc1,0.8,-1.2,-4.9,-1.1,-0.1,-16.2
CCOc1cc(/C=N/NC(=O)c2ccccc2OCc2ccc(F)cc2)ccc1O,1.0,-0.8,-7.0,-7.9,0.0,55.7*
Cc1[nH]c(C)c(S(=O)(=O)N(C)Cc2ccccc2)c1C(=O)N1CCCCC1,-2.4,1.7,-7.2,-0.9,0.2,4.6
COc1ccc(OC2C(=O)N(c3ccc(C)c(C)c3)C2c2ccc(OC)c(OC)c2)cc1 (centres undefined),-5.4,4.1,1.9,-0.2,2.2,17.2
Brc1ccc(OCc2nc3ccccc3[nH]2)cc1,-3.4,-3.1,-8.1,2.9,-7.2,12.1
CC1CCN(C(=O)c2[nH]cnc2C(=O)N[C@@H](C)C(=O)OC(C)(C)C)CC1,-7.8,26.3,-13.3,3.5,1.2,54.2*
S=C(NCc1ccccc1)Nc1ccc(Cl)cc1,-3.5,7.8,-6.8,-1.6,-0.5,57.2*
O=C(NC(=O)c1ccccc1O)c1ccc(C(F)(F)F)cc1,x,54.6*,x,x,x,52.0*
O=C1C(Cl)=C(Nc2ccc3cn[nH]c3c2)C(=O)c2ccccc21,1.5,-3.8,3.9,3.5,-2.3,95.1*
N#Cc1cc(C(=O)c2ccccc2O)cn(-c2ccc(Cl)cc2)c1=O,x,52.7*,x,-4.6,-0.7,-13.4
COc1ccc(CN2CCCCC2C)cc1C (centres undefined),4.6,162.5*,8.1,-4.6,-0.8,59.8*
COC(=O)C1=C/C=C\CN(C(c2ccccc2)c2ccccc2)/C=C\1C(=O)OC,x,0.8,x,x,x,52.3*
O=C(/C=C/c1ccccc1[N+](=O)[O-])N1CCOCC1,-3.5,-0.2,1.6,1.1,-0.8,63.3*
Cc1ccc(S(=O)(=O)N(Cc2ccccc2)c2ccccc2C(=O)NCc2ccco2)cc1,-1.8,11.2,-7.6,2.6,14.8,70.9*
Cc1ccc(S(=O)(=O)Nc2cc(C(=O)Nc3cc(C)cc(C)c3)ccc2Cl)cc1,-3.9,-2.1,-6.0,-1.6,0.2,55.2*
CN1/C(=C\C=C2/SC(=S)NC2=O)C(C)(C)c2ccccc21,343.7*,163.8*,i,-70.6,-59.4,-144.3
